Experimental data taken from PubChem BioAssay (NCATS).
Inconclusive results are not listed. Calls of active or inactive are those of the source. Unless noted, the call rests on the fitted dose curve; in most records, active means well fitted curve in the direction sought with a large enough effect; inconclusive means small, poorly fitted or top-dose-only effect, or another doubt; inactive means no such curve, though single readings can be large; an effect the other way counts as inactive or inconclusive.

Experiments:
[1] = AP1 Signaling Pathway (AID 357; active means well fitted curve in either direction with a large enough effect, not every such curve was filed as active;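 further: ME-180 reporter cells stimulated with EGF at its EC50 level; on the % scale 0 is the no-effect control and ±100 the full control effect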); details: ME-180 AP-1-bla reporter, EGF-induced, beta-lactamase ratio, 5 h; at 7.69 µM (top of the series) unless noted
Procedure, shortened: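 Titration-series screen for positive or negative modulators of EC50 EGF-induced signaling in ME-180 cells carrying an AP-1-driven beta-lactamase reporter. After 5 hours at 37 degrees Celsius, CCF4 460nm/530nm emission ratio gave %Activity; AC50 values derived.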

[2] = biological target: Cytochrome P450 1A2 (Homo sapiens) (UniProt P05177); assay: p450-cyp1a2 (AID 410; calls by dose curve; further: potency means the concentration at half of the fitted maximal effect)
Cytochrome P450 1A2 (Homo sapiens), sequence (P05177 whole entry, looked up): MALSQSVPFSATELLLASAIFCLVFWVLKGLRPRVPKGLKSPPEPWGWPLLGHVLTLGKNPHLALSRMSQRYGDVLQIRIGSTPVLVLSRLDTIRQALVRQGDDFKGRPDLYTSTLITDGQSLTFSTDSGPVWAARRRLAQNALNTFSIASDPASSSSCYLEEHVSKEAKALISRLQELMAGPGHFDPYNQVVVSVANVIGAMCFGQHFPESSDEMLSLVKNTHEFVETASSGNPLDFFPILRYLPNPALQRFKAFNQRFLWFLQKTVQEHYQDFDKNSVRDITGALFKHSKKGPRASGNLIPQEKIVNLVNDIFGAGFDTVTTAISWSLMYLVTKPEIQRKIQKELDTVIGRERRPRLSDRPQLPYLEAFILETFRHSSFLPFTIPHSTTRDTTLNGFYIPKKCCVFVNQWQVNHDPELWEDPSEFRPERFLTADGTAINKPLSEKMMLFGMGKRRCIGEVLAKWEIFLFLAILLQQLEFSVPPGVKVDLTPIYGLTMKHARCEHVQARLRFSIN
Procedure, shortened: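 Luminescent demethylation readout: Luciferin-ME (100uM, equal to Km) turned over by 20nM CYP1A2 for 60 min at room temperature after NADPH regeneration addition, following 10 min compound preincubation. Normalization used 57 uM furafylline as full inhibition.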

[3] = Stat Signaling Pathway (AID 446; active means well fitted curve in either direction with a large enough effect, not every such curve was filed as active;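 further: ME-180 cervical cancer cells given 40 pM IL-6 alongside compound; SIE-controlled beta-lactamase reporter measured as 460/530 nm FRET emission ratio; on the % scale 0 is the no-effect control and ±100 the full control effect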); details: ME-180 SIE beta-lactamase reporter, IL-6 stimulated, 5 h; at 7.69 µM (top of the series) unless noted
Procedure, shortened: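 Normalization used AC90 stimulation (300 pM IL-6) and AC90 inhibition (125 nM pan-JAK inhibitor at 40 pM IL-6). The underlying signal is SIE-driven beta-lactamase in ME-180 cells after 5 h IL-6 exposure with compound.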

[4] = biological target: Glucocorticoid receptor (Homo sapiens) (UniProt P04150); assay: GR-GFP Redistribution (AID 450;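 active means compounds whose dose series gives a full or clear partial fitted curve of increased nuclear translocation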; further: potency means the concentration at half of the fitted maximal effect); details: U2OS GR-GFP nuclear translocation, laser cytometry, 2 h
Glucocorticoid receptor (Homo sapiens), sequence (P04150 whole entry, looked up, the tested form may be a part): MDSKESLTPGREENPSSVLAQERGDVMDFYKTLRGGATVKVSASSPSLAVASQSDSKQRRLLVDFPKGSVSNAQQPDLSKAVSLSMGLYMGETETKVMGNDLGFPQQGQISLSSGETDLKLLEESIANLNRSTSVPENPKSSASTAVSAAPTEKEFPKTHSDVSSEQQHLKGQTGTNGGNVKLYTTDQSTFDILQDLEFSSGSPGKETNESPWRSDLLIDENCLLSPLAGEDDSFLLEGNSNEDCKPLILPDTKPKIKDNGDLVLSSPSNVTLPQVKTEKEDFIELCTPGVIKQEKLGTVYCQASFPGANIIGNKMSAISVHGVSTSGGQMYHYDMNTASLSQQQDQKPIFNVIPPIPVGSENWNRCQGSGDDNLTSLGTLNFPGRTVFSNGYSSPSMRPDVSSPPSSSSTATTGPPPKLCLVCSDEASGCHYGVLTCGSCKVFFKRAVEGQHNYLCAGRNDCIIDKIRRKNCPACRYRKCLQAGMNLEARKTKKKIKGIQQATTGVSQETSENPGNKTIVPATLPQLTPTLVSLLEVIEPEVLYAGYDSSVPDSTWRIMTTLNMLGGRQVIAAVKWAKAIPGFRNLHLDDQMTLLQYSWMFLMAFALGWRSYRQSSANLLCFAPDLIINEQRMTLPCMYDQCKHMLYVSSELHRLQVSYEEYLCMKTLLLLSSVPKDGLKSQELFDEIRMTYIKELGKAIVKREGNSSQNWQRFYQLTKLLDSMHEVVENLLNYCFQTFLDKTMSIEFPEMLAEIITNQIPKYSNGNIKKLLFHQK

[5] = biological target: Glucocorticoid receptor (Homo sapiens) (UniProt P04150); assay: GR-EFC Redistribution (AID 451; calls by dose curve; further: potency means the concentration at half of the fitted maximal effect); details: CHO-K1 GR-EFC translocation, beta-gal luminescence, 2 h
Procedure, shortened: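 CHO-K1 cells expressing nuclear EA and GR-ED fragments of b-gal; compounds titrated up to 46 uM final, 2 h at 37 C. GR nuclear translocation read as complemented b-gal luminescence after 1 h RT detection.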

[6] = biological target: Mitogen-activated protein kinase 10 (Mus musculus) (UniProt Q61831); assay: JNK3 AlphaScreen Assay (AID 530; active means well fitted curve in either direction with a large enough effect, not every such curve was filed as active;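 further: kinase came from lysate of stimulated human HepG2 cells; signal reports phosphorylation of biotinylated GST-cJun 1-79 at Ser73 with 10 µM ATP; on the % scale 0 is the no-effect control and ±100 the full control effect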)
Procedure, shortened: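 Activity was read by AlphaScreen after JNK3-containing HepG2 lysate (cytokine pre-activated) phosphorylated biotinylated GST-cJun with 10 uM ATP at room temperature. Phospho-Ser73 cJun antibody with Protein-A acceptor beads provided detection.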

[7] = biological target: Cytochrome P450 3A4 (Homo sapiens) (UniProt P08684); assay: qHTS Assay for Inhibitors and Substrates of Cytochrome P450 3A4 (AID 884); further: potency means the concentration at half of the fitted maximal effect; nearly all actives have a fitted effect of over 50% in size
Cytochrome P450 3A4 (Homo sapiens), sequence (P08684 whole entry, looked up): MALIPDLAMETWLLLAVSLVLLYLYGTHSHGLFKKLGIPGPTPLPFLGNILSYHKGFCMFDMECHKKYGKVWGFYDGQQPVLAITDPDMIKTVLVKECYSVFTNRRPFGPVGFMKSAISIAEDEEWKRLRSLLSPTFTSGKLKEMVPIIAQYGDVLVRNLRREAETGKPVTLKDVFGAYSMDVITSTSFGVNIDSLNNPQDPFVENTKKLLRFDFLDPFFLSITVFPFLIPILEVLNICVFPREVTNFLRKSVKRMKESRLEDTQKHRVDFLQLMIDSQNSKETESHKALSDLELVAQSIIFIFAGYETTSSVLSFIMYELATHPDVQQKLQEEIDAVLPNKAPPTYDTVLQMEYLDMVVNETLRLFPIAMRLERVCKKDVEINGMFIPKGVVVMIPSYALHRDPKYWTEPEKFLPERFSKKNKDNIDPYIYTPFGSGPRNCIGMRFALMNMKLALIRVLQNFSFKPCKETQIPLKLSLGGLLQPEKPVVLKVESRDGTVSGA
Procedure, shortened: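 Luminescent readout of luciferin produced by CYP3A4 (20 nM) dealkylation of Luciferin-PPXE, 25 uM (its KM). NADPH-driven reaction ran 60 min at RT after 10 min compound preincubation; data scaled to 57 uM ketoconazole as 100% inhibition.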

[8] = biological target: Cytochrome P450 3A4 (Homo sapiens) (UniProt P08684); assay: qHTS Assay for Activators of Cytochrome P450 3A4 (AID 885); further: nearly all actives have a fitted effect of over 65% in size
Procedure, shortened: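 Human CYP3A4 dealkylates Luciferin-PPXE to luciferin, which luciferase detection converts to light. Substrate was at its KM (25uM), buffer 200mM KPO4, reaction 60 min at RT.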

[9] = biological target: Cytochrome P450 2D6 (Homo sapiens) (UniProt P10635); assay: qHTS Assay for Inhibitors and Substrates of Cytochrome P450 2D6 (AID 891); further: potency means the concentration at half of the fitted maximal effect; nearly all actives have a fitted effect of over 60% in size
Procedure, shortened: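 Luminescent read-out of luciferin formed by 5 nM human CYP2D6 demethylating 30 uM Luciferin-ME EGE (Km level) over 60 min at room temperature after NADPH regeneration addition. Data normalized to full inhibition by 1.43 uM quinidine.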

[10] = biological target: Cytochrome P450 2C19 (Homo sapiens) (UniProt P33261); assay: qHTS Assay for Inhibitors and Substrates of Cytochrome P450 2C19 (AID 899); further: potency means the concentration at half of the fitted maximal effect; nearly all actives have a fitted effect of over 60% in size
Cytochrome P450 2C19 (Homo sapiens), sequence (P33261 whole entry, looked up): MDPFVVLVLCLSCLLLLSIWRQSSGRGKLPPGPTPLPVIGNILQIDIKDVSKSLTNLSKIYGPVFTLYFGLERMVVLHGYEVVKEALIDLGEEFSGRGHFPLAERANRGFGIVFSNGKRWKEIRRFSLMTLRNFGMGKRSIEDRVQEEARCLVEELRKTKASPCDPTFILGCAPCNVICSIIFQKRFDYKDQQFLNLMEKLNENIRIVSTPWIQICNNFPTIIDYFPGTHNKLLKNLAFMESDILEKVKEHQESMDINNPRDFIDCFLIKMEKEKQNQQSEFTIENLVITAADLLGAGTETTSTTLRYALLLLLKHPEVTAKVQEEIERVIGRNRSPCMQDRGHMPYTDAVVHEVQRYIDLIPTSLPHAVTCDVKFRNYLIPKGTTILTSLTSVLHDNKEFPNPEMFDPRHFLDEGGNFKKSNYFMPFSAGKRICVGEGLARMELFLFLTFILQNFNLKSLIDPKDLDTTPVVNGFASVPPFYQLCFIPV
Procedure, shortened: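 5 nM human CYP2C19 with 10uM Luciferin-H EGE (at KM) in 50mM KPO4, compound preincubated 10 min at 37C, then NADPH regeneration for 60 min at 37C. Luciferin read by luminescence after detection reagent; normalized to 57uM ketoconazole as full inhibition.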

[11] = biological target: Dual specificity protein kinase CLK4 (Homo sapiens) (UniProt Q9HAZ1); assay: qHTS Assay for Inhibitors of CDC-like Kinase 4 (Kinase-Glo Assay) (AID 1770); further: nearly all actives have a fitted effect of over 65% in size; further: potency means the concentration at half of the fitted maximal effect
Dual specificity protein kinase CLK4 (Homo sapiens), sequence (Q9HAZ1 whole entry, looked up): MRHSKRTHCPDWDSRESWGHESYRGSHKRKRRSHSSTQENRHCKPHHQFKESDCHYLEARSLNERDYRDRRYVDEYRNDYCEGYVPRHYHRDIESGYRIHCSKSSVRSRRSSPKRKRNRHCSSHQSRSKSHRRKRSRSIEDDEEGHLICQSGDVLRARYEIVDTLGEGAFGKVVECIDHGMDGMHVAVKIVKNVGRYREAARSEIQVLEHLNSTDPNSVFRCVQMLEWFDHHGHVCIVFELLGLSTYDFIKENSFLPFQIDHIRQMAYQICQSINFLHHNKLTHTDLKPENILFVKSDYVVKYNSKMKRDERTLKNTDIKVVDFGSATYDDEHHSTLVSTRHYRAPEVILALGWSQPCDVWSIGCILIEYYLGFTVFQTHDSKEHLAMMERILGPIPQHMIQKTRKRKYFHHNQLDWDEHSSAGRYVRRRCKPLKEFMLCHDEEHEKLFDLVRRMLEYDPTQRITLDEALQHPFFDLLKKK
Procedure, shortened: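 25 nM Clk4 with 100 uM RS repeat peptide and 1 uM ATP (final) in Tris pH7.5, 10 mM MgCl2, 4.5 h at room temperature. Remaining ATP measured by Kinase-Glo luciferase luminescence.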

[12] = biological target: Dual specificity protein kinase CLK4 (Homo sapiens) (UniProt Q9HAZ1); assay: qHTS Assay for Inhibitors of CDC-like Kinase 4 (ADP-Glo Assay) (AID 1771); further: nearly all actives have a fitted effect of over 70% in size; further: potency means the concentration at half of the fitted maximal effect
Procedure, shortened: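 ADP production was read by ADP-Glo luminescence after residual ATP depletion, following 1 h room-temperature reaction of 25 nM Clk4, 1 uM ATP and 100 uM RS peptide with MgCl2, EGTA, DTT and Triton X-100.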

[13] = biological target: Ubiquitin carboxyl-terminal hydrolase 1 (Homo sapiens) (UniProt O94782); assay: Inhibitors of USP1/UAF1: Pilot qHTS (AID 504865);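 further: rhodamine fluorescence freed from ubiquitin-rhodamine substrate followed over time; top concentration of the series differs between compounds; on the % scale 0 is the no-effect control and ±100 the full control effect; nearly all actives have a fitted effect of over 35% in size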
Ubiquitin carboxyl-terminal hydrolase 1 (Homo sapiens), sequence (O94782 whole entry, looked up): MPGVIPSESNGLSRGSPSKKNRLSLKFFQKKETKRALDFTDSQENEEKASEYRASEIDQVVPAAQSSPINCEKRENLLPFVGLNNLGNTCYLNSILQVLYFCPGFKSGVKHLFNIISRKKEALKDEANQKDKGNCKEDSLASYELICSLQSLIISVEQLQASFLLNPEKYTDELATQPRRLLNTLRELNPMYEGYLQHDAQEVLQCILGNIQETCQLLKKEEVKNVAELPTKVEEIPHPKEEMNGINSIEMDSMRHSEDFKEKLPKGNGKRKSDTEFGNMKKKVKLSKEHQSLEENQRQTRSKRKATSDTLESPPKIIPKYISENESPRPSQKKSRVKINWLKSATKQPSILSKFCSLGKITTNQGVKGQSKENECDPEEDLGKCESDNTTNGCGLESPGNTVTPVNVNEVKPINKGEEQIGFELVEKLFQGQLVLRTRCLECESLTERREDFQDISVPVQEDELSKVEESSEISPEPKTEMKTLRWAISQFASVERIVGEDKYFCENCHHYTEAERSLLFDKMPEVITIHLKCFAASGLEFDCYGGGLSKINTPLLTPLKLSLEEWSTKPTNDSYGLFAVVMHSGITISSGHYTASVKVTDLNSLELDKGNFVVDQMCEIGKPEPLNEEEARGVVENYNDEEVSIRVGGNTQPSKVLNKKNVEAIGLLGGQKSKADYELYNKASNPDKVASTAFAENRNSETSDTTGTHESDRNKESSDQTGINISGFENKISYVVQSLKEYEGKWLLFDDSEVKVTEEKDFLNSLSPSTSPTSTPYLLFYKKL
Procedure, shortened: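 USP1/UAF1 complex at 1 nM preincubated 15 min at room temperature with compound, then Ub-Rho substrate added at 150 nM final. Fluorescence (480/540 nm) read kinetically in 50 mM HEPES pH 7.8, 0.5 mM EDTA, 1 mM TCEP, 0.1 mg/ml BSA, 0.01% Tween-20.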

[14] = Primary qHTS for small molecule stabilizers of the endoplasmic reticulum resident proteome: Secreted ER Calcium Modulated Protein (SERCaMP) assay (AID 1508630); further: on the % scale 0 is the no-effect control and ±100 the full control effect
Procedure, shortened: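 The SH-SY5Y reporter protocol was run at 3 concentrations up to 38.3 uM (primary) or 11 concentrations (follow-up): 16 h compound, 100 nM thapsigargin for 4 h, then extracellular luciferase luminescence.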

[15] = biological target: Lysosomal acid glucosylceramidase (Homo sapiens) (UniProt P04062); assay: Glucocerebrosidase-p2 (AID 348; in the data active means potency below about 10 µM; further: potency means the concentration at half of the fitted maximal effect); details: purified GBA, blue fluorogenic substrate, 40 min
Lysosomal acid glucosylceramidase (Homo sapiens), sequence (P04062 whole entry, looked up): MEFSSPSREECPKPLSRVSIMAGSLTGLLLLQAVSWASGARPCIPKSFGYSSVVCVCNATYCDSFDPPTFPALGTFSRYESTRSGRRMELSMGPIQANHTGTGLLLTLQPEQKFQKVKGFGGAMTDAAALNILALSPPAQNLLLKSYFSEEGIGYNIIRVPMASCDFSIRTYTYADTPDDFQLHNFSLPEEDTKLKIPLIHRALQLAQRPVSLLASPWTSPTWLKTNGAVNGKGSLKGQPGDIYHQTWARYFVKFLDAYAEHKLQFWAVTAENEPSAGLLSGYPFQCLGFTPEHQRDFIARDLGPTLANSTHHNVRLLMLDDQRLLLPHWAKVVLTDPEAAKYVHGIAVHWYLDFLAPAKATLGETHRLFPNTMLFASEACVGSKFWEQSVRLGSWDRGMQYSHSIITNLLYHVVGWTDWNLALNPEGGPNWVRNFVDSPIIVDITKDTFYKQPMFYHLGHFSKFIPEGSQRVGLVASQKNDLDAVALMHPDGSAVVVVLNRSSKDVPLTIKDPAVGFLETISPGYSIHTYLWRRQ
Procedure, shortened: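 Normal human glucocerebrosidase (0.2 nM) with blue fluorogenic substrate (80 uM final) in citrate/phosphate pH 5.9 with 10mM sodium taurocholate, 0.01% tween-20; 40 min RT, NaOH/glycine stop; fluorescence Ex 365/Em 440; AC50 from a titration from 0.6 nM upwards.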

[16] = NFAT Signaling Pathway (AID 444; active means well fitted curve in either direction with a large enough effect, not every such curve was filed as active); details: Jurkat NFAT-bla M1, carbachol, beta-lactamase ratio, 5 h; at 7.69 µM (top of the series) unless noted
Procedure, shortened: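 Jurkat cells with NFAT-driven β-lactamase reporter and co-expressed M1 receptor, stimulated with carbachol (final 1 uM, ~EC50), compound titration, 5 h at 37 °C. CCF4 loaded 1 h at RT; 460/530 nm ratio gave %activity and AC50.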

[17] = biological target: 3',5'-cyclic-AMP phosphodiesterase 4B (Homo sapiens) (UniProt Q07343); assay: qHTS Assay for Inhibitors of PDE-IV (AID 607; active means well fitted activation curve with a large enough effect in the main read-out, with a control signal flat, not every such curve was filed as active; further: % of control where 0% means no effect)
3',5'-cyclic-AMP phosphodiesterase 4B (Homo sapiens), sequence (Q07343 whole entry, looked up): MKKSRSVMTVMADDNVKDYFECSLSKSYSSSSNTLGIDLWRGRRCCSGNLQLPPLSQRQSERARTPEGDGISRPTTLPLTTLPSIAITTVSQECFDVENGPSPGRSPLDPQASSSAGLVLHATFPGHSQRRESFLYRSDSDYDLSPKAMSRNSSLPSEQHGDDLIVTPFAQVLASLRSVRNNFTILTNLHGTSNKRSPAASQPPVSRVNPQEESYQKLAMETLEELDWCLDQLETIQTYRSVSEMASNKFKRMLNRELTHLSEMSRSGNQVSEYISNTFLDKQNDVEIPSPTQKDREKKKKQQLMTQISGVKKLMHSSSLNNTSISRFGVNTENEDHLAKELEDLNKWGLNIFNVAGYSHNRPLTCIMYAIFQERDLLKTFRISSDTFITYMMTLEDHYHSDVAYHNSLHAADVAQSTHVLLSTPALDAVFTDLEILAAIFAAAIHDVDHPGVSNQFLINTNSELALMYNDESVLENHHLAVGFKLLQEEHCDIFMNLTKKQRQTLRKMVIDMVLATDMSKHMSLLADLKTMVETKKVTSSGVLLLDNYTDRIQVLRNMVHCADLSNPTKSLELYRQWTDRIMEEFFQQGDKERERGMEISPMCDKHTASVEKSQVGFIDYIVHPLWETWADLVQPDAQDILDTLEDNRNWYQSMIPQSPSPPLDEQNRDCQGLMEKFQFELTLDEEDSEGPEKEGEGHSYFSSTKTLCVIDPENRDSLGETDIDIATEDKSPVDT
Procedure, shortened: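 HEK293 ACTOne cells with CNG channel (1000/well), endogenous PDE4; membrane potential dye, compounds up to 22.9 uM final. Fluorescence Ex 535/Em 590; RO 20-1724 (100 uM final) as reference.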

[18] = biological target: Dual specificity protein kinase CLK4 (Homo sapiens) (UniProt Q9HAZ1); assay: qHTS Assay for Inhibitors of CDC-like Kinase 4 (ADP-FP Assay) (AID 1795);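 further: recombinant human CLK4 phosphorylating RS repeat peptide at 1 µM ATP; on the % scale 0 is the no-effect control and ±100 the full control effect; nearly all actives have a fitted effect of over 60% in size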
Procedure, shortened: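 Recombinant Clk4 (6.25 nM) phosphorylated 100 uM RS repeat peptide with 1 uM ATP in 25 mM Tris pH 7.5, 10 mM MgCl2, 0.5 mM EGTA, 2.5 mM DTT, 0.01% Triton X-100 for 1 h. ADP was detected by Transcreener ADP2 competitive fluorescence polarization after 30 min at room temperature.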

[19] = qHTS Assay for Identification of Small Molecule Agonists for Hypoxia Response Element Signaling Pathway (AID 914; active means well fitted activation curve with a large enough effect in the signal ratio, with a control signal flat, not every such curve was filed as active; the % refers to the signal ratio; further: potency means the concentration at half of the fitted maximal effect); details: ME-180 (cervical carcinoma) HRE-bla reporter, beta-lactamase ratio, CoCl2, 17 h; activation: hits give high values
Procedure, shortened: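 In Opti-MEM containing 0.5% dialyzed FBS and 10 mM HEPES, ME-180 HRE-bla cells received a compound titration and EC50 CoCl2. They were incubated 17 hours, then CCF4-loaded 2.5 hours at room temperature before ratio reading.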

COc1ccc2[nH]cc(CCNc3nc(-c4cccnc4)nc4ccccc34)c2c1
inactive: activity change, negative = inhibition [1] -14.3% | activity, negative = inhibition [3] -15.6% | Potency [4] > 46 µM | Potency [5] > 46 µM | Potency [6] | Potency [8] | Potency [13] | outcome [14]
active: Potency [2] 0.501 µM | Potency [7] 1.58 µM | Potency [9] 6.31 µM | Potency [10] 0.501 µM | Potency [11] 11.2 µM | Potency [12] 7.94 µM

COc1ccccc1CNc1cc(-c2ccccc2Cl)ncn1
inactive: Potency [15] > 11.4 µM | activity change, negative = inhibition [1] -13.2% | activity change, negative = inhibition [16] 0.444% | activity, negative = inhibition [3] -1.65% | Potency [4] > 46 µM | Potency [5] > 46 µM | Potency [6] | Potency [8] | Potency [13] | outcome [14]
active: Potency [11] 25.1 µM | Potency [12] 15.8 µM

Cc1noc(C)c1-c1nccc(N2CCN(C)CC2)n1
inactive: activity change, negative = inhibition [1] 16% | activity change, negative = inhibition [16] -10.9% | activity, negative = inhibition [3] 11.7% | Potency [4] > 46 µM | Potency [5] > 46 µM | Potency [6] | Potency [17] | Potency [11] | Potency [12] | Potency [13] | outcome [14]
active: Potency [2] 2 µM

COc1cccc(Nc2ncc3nc(-c4ccccc4)c(=O)n(C)c3n2)c1
active: Potency [2] 3.16 µM
inactive: Potency [15] > 11.4 µM | activity change, negative = inhibition [1] -7.32% | activity change, negative = inhibition [16] -6.92% | activity, negative = inhibition [3] 4.13% | Potency [4] > 9.22 µM | Potency [5] > 46 µM | Potency [6] | Potency [11] | Potency [18] | Potency [13] | outcome [14]

COc1ccc(CNc2ncncc2-c2c(C)noc2C)c(OC)c1
inactive: Potency [15] > 11.4 µM | activity change, negative = inhibition [1] -10.6% | activity change, negative = inhibition [16] 9.48% | activity, negative = inhibition [3] 2.92% | Potency [4] > 46 µM | Potency [5] > 46 µM | Potency [6] | Potency [17] | Potency [8] | Potency [11] | Potency [18] | Potency [13] | outcome [14]
active: Potency [2] 25.1 µM | Potency [7] 1.26 µM

CN1CCN(c2ncncc2-c2cccnc2)CC1
inactive: Potency [15] > 11.4 µM | activity change, negative = inhibition [1] 2.82% | activity change, negative = inhibition [16] -6.42% | activity, negative = inhibition [3] -20.2% | Potency [4] > 46 µM | Potency [5] > 46 µM | Potency [6] | Potency [17] | Potency [8] | Potency [11] | Potency [18] | Potency [13] | outcome [14]
active: Potency [2] 25.1 µM

CCNc1ncc2nc(-c3ccc(F)cc3)c(=O)n(CCc3ccccc3)c2n1
inactive: Potency [15] > 11.4 µM | activity change, negative = inhibition [1] 12.6% | activity change, negative = inhibition [16] -12.8% | Potency [4] > 9.22 µM | Potency [5] > 46 µM | Potency [6] | Potency [11] | Potency [12] | Potency [13] | outcome [14]
active: Potency [19] 0.398 µM

CN(C)c1ccc(-c2cncnc2Nc2ccccc2)cc1
inactive: Potency [15] > 11.4 µM | activity change, negative = inhibition [1] -29.4% | activity change, negative = inhibition [16] -2.66% | activity, negative = inhibition [3] -12% | Potency [4] > 46 µM | Potency [5] > 46 µM | Potency [8] | Potency [13] | outcome [14]
active: Potency [2] 0.398 µM | Potency [7] 0.631 µM | Potency [10] 0.316 µM | Potency [11] 22.4 µM
